Records with an inconclusive call do not appear. Unmarked numbers belong to inactive results. Activity calls are given as the source filed them. Calls follow the shape of the full dose curve.
Molecular target: Vitamin D3 receptor (Homo sapiens) (UniProt P11473)
Assay: qHTS assay to identify small molecule agonists of the vitamin D receptor (VDR) signaling pathway (AID 743222)
Conditions: HEK293T VDR-UAS-bla, beta-lactamase FRET ratio, 16 h; series mostly up to 63.5 µM; activation: at the top concentration
Excerpt: National Center for Advancing Translational Sciences [NCATS]
NIH Chemical Genomics Center [NCGC]
U.S. Environmental Protection Agency [EPA]
National Institutes of Environmental Health Sciences [NIEHS]
National Toxicology Program [NTP]
U.S. Food and Drug Administration [FDA]
The vitamin D receptor (VDR), a member of nuclear hormone receptor superfamily, plays a critical role in calcium homeostasis and bone metabolism. It is also involved in cell differentiation and growth, and thrombogenicity.
Tox21 Assay Protocol Summary:
VDR-bla cells were dispensed at 2,000 cells/6 uL/well into black wall/clear-bottom 1536-well plates using a Multidrop Combi (Thermo Fisher Scientific, Waltham, MA) dispenser. After the assay plates were incubated at a 37C and 5% CO2 for 4 h, 23 nL of compounds dissolved in DMSO, positive controls or DMSO only was transferred to the assay plate by a Pintool station (Kalypsys, San Diego, CA). The plates were incubated at 37C and 5% CO2 for 16 h. After 1 uL of LiveBLAzerTM B/G FRET substrate was added using a Bioraptr Flying Reagent Dispenser (FRD) workstation (Beckman Coulter, Indianapolis, IN, USA), the plates were incubated at room temperature for 2 h, and fluorescence intensity was measured by an Envision plate reader (PerkinElmer, Shelton, CT).
% is scaled to controls: 0 for no effect and ±100 for the full control effect.

Sequence of Vitamin D3 receptor (Homo sapiens) (P11473 whole entry, looked up): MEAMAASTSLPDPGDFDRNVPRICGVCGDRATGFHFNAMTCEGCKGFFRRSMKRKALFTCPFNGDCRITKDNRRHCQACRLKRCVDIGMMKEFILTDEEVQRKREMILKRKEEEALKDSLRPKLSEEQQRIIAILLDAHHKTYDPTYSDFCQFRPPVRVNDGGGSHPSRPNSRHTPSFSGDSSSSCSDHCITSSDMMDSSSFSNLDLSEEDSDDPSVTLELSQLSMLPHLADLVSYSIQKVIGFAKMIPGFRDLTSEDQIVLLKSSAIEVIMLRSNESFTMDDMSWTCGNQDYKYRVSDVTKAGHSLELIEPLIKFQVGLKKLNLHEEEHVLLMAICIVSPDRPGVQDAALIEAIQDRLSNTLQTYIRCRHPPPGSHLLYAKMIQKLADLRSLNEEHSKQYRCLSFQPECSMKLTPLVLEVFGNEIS

Question: `C/C=C/c1ccc2c(c1)OCO2` was tested. Which outcome did it give?
Answer: Its outcome is “inactive”.

Question: `CSc1nnc(C(C)(C)C)c(=O)n1N` was tested. Which outcome did it give?
Answer: Its outcome is “inactive”.

Question: How did the outcome turn out when `N#Cc1cccc(C#N)c1` was run?
Answer: The outcome was “inactive”.

Question: `CCNc1nc(Cl)nc(NC(C)C)n1` was tested. Which outcome did it give?
Answer: The outcome was “inactive”.

Question: Which outcome does the source give for `O=C/C=C/c1ccccc1` here?
Answer: Its outcome is “inactive”.

Question: `Cc1ccc(N=C=O)cc1N=C=O` was tested. Which outcome did it give?
Answer: Its outcome is “inactive”.

Question: `C=CC(=O)OCCCCCC(C)C` was tested. Which outcome did it give?
Answer: Its outcome is “inactive”.

Question: Which outcome does the source give for `CNCC(O)c1ccc(O)cc1` (stereo not given) here?
Answer: The outcome was “inactive”.

Question: How did the outcome turn out when `COc1cc(-c2ccc(N)c(OC)c2)ccc1N` was run?
Answer: The outcome was “inactive”.

Question: `O=[N+]([O-])c1ccc(Cl)c(Cl)c1` was tested. Which outcome did it give?
Answer: Its outcome is “inactive”.

Question: Which outcome does the source give for `COS(=O)(=O)OC` here?
Answer: The outcome was “inactive”.

Question: Which outcome does the source give for `Nc1ccc(N)cc1` here?
Answer: Its outcome is “inactive”.

Question: For `Cc1cccc(N)c1C`, which outcome is on record?
Answer: The outcome was “inactive”.

Question: With `c1ccc2c(c1)CCCC2` as the molecule, how does the outcome read?
Answer: The outcome was “inactive”.

Question: How did the outcome turn out when `CN(C)CCC#N` was run?
Answer: Its outcome is “inactive”.

Question: How did the “activation” value turn out when `C=C(C)C(=O)OCC(CC)CCCC` (stereo not given) was run?
Answer: The value was 0.178% [at 81.1 µM].

Question: `O=C(O)C(Br)Br` was tested. Which outcome did it give?
Answer: Its outcome is “inactive”.

Question: With `CC(C)c1cccc(C(C)C)c1O` as the molecule, how does the outcome read?
Answer: The outcome was “inactive”.

Question: How did the outcome turn out when `ClC(Cl)c1ccccc1` was run?
Answer: Its outcome is “inactive”.

Question: `CNC(=O)O/N=C/C(C)(C)S(C)=O` (stereo not given) was tested. Which outcome did it give?
Answer: Its outcome is “inactive”.

Question: How did the outcome turn out when `COP(=S)(OC)Oc1ccc(SC)c(C)c1` was run?
Answer: The outcome was “inactive”.

Question: `FC(F)(F)c1ccc(Cl)cc1` was tested. Which outcome did it give?
Answer: The outcome was “inactive”.

Question: Which outcome does the source give for `C[C@H]1C(=O)O[C@@H]2CCN3CC=C(COC(=O)[C@](C)(O)[C@]1(C)O)[C@H]23` here?
Answer: The outcome was “inactive”.

Question: For `CC(C)CCCCCCOC(=O)c1ccccc1C(=O)OCCCCCCC(C)C`, which outcome is on record?
Answer: The outcome was “inactive”.

Question: Which “activation” value does the source give for `OCc1ccco1` here?
Answer: The value was 3.69% [at 81.1 µM].

Question: `Nc1ccc([As](=O)(O)O)cc1` was tested. Which outcome did it give?
Answer: Its outcome is “inactive”.

Question: `CN(C)C(=O)Cl` was tested. Which outcome did it give?
Answer: Its outcome is “inactive”.

Question: How did the outcome turn out when `C=CC#N` was run?
Answer: Its outcome is “inactive”.

Question: For `Nc1ncc([N+](=O)[O-])s1`, which “activation” value is on record?
Answer: Its value is 1.1% [at 81.1 µM].

Question: How did the outcome turn out when `CNc1cnn(-c2cccc(C(F)(F)F)c2)c(=O)c1Cl` was run?
Answer: Its outcome is “inactive”.

Question: With `COc1nc(NC(C)C)nc(NC(C)C)n1` as the molecule, how does the outcome read?
Answer: The outcome was “inactive”.

Question: `OCCCCO` was tested. Which outcome did it give?
Answer: The outcome was “inactive”.

Question: Which outcome does the source give for `Oc1ccc(Cl)cc1` here?
Answer: Its outcome is “inactive”.

Question: Which outcome does the source give for `CC(=O)C1CCOC1=O` (stereo not given) here?
Answer: The outcome was “inactive”.

Question: `CC12CC1(C)C(=O)N(c1cc(Cl)cc(Cl)c1)C2=O` (stereo not given) was tested. Which outcome did it give?
Answer: The outcome was “inactive”.

Question: `Cl/C=C/Cl` was tested. Which outcome did it give?
Answer: Its outcome is “inactive”.

Question: For `CN(C)C(=O)C(c1ccccc1)c1ccccc1`, which “activation” value is on record?
Answer: The value was 4.49%.

Question: For `Cc1cccc(N)c1`, which outcome is on record?
Answer: Its outcome is “inactive”.

Question: With `CN(C)NC(=O)CCC(=O)O` as the molecule, how does the “activation” value read?
Answer: Its value is 0.623% [at 81.1 µM].

Question: `N#CN=C(N)N` was tested. Which “activation” value did it give?
Answer: Its value is 0.8% [at 81.1 µM].
